RORg inh – inhibitors of mouse ROR gamma transcriptional activity. P51450. Drosophila S2 Gal4-RORgamma UAS-luciferase reporter, 20 h. Potency, µM (top dose mostly 53.6 µM), usual class: inhibitors. hit rate 5.4% among 310,000; further: nearly all actives have a fitted effect of over 60% in size
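Luminescence from a UAS-regulated Photinus luciferase reporter in stably transfected Drosophila Schneider cells is measured; decreased signal marks ROR gamma inhibition. Fusion expression is induced by 700 uM copper sulfate for 20 hr.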
B2AR arrestin – agonists driving beta-arrestin recruitment to human beta2-adrenergic receptor | P07550 | hit rate 0.02% among 330,000 | Potency, µM (top dose mostly 46.1 µM), usual class: activators | AID 492947 | beta-arrestin recruitment to beta2AR, cell-based reporter; further: nearly all actives have a fitted effect of over 65% in size
NPSR antagonist – antagonists of human neuropeptide S receptor cAMP signaling | CHO-NPSR cells, cAMP TR-FRET, antagonist mode | Q6W5P4 | Potency, µM (titrated, usually from 38.3 µM), actives largely listed as inhibitors | hit rate 1% among 220,000; further: nearly all actives have a fitted effect of over 50% in size
Target sequence (Q6W5P4 whole entry, looked up): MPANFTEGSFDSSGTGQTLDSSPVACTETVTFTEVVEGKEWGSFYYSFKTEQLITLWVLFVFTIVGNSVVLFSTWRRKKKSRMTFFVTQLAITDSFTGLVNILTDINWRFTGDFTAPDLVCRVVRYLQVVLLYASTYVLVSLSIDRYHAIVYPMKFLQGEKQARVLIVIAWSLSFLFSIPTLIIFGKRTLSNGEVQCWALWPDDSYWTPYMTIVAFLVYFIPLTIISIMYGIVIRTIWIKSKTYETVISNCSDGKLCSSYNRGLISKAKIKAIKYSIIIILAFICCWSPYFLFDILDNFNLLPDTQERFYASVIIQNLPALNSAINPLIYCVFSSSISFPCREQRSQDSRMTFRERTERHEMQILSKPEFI
Gal4-VP16 FLuc – Gal4-VP16 reporter inhibition counter-screen | Drosophila S2 Gal4-VP16 UAS-luciferase, luminescence, 20 h | Potency, µM (highest dose often 53.6 µM), actives largely listed as inhibitors | hit rate 3.5% among 310,000;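 further: Gal4-VP16 expression switched on by copper sulfate through the metallothionein promoter; nearly all actives have a fitted effect of over 50% in size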
Large screens that a line does not name were inactive; ! = not active in a repeat. Shown are actives, neighbours in structure and some others; about 5.7% of the full set was active somewhere. The call rests on the fitted dose curve; in most records, active means well fitted curve in the direction sought with a large enough effect; inconclusive means small, poorly fitted or top-dose-only effect, or another doubt; inactive means no such curve, though single readings can be large; an effect the other way counts as inactive or inconclusive.

C[C@@]1(O)C(O)[C@@H](CO)O[C@H]1n1cnc2c(NC3CCCC3)nc(Cl)nc21 (stereo not given in full)	none (no result: B2AR arrestin, NPSR antagonist)
CCn1cc(C(=O)O)c(=O)c2cc(F)c(N3CCN(C(=S)NC(=O)c4ccc(F)c(F)c4)CC3)cc21	RORg inh inconclusive, Gal4-VP16 FLuc inconclusive
CC1=C(C(=O)O)N2C(=O)C(NC(=O)C(N)c3ccc(O)cc3)C2SC1 (stereo not given)	none (no result: B2AR arrestin, NPSR antagonist)
Cc1cc(C)cc(NC(=S)N(C)C)c1	RORg inh 10µM
C[C@H](CO)N1C[C@H](C)[C@@H](CN(C)C(=O)NC2CCCCC2)Oc2c(NC(=O)Nc3ccc(C(F)(F)F)cc3)cccc2C1=O	none (no result: RORg inh, NPSR antagonist, Gal4-VP16 FLuc)
COc1cccc(NC(=O)c2cc3ccccc3oc2=O)c1	RORg inh 6.31µM, Gal4-VP16 FLuc 10µM (no result: NPSR antagonist)
O=C(Nc1ccncc1)c1cc([N+](=O)[O-])ccc1Cl	RORg inh 8.9µM, Gal4-VP16 FLuc inconclusive (no result: B2AR arrestin, NPSR antagonist)
COc1ccc(O)c(/C=N/NC(=O)CCC(=O)Nc2ccc(F)cc2)c1	RORg inh 11µM (no result: NPSR antagonist)
Oc1ccc(CN2CCCCC2)c2cccnc12	RORg inh 7.1µM, Gal4-VP16 FLuc 7.9µM
COc1cc(CCCN2C(=S)NC[C@@H]2CC2CCCCC2)cc(OC)c1OC	RORg inh 3.98µM, Gal4-VP16 FLuc inconclusive
CC1CCC2(CC1)OCC1(CCC3(COC4(CCC(C)CC4)OC3)C1=O)CO2 (stereo not given)	none
CC1CC(=O)Nc2ccccc2N1C(=O)Cn1cnc2ccccc2c1=O (stereo not given)	none (no result: RORg inh, NPSR antagonist, Gal4-VP16 FLuc)
Cc1ccc(OCC(=O)c2ccc(Cl)s2)c([N+](=O)[O-])n1	RORg inh inconclusive, Gal4-VP16 FLuc 20µM
Cc1cccc(NC(=O)CSc2ncnc3sc(C)c(C)c23)n1	none (no result: NPSR antagonist)
COc1cccc2c1CCc1c-2nc2ccccc2c1C(=O)O	RORg inh inconclusive, Gal4-VP16 FLuc 10µM (no result: NPSR antagonist)
CC(=O)Nc1nc2ccccc2[nH]1	none
Cc1cc2[nH]c(=O)cc(-c3ccccc3)n2n1	RORg inh 11µM, Gal4-VP16 FLuc 18µM (no result: NPSR antagonist)
COCC#Cc1ccc(C2NC(C(=O)O)CCC2C)cc1 (stereo not given)	none (no result: B2AR arrestin, NPSR antagonist)
CN(C)C(=S)Nc1ccc([N+](=O)[O-])cc1	none
Fc1ccc(-n2c(-c3ccco3)n[nH]c2=S)cc1	RORg inh inconclusive, Gal4-VP16 FLuc inconclusive (no result: NPSR antagonist)
COCCCNC(=O)c1ccc2c(=O)n(Cc3ccccc3OC)c(=S)[nH]c2c1	none (no result: NPSR antagonist)
COc1ccc(/C=N/Nc2ccc(C(=O)O)cc2)cc1OC	RORg inh 1.58µM, Gal4-VP16 FLuc 0.447µM
CCNC(=S)NNC(=O)c1csc(C)c1	RORg inh 13µM, Gal4-VP16 FLuc inconclusive
COc1cccc(CC(=O)Nc2ccc(S(=O)(=O)Nc3nc(C)cc(C)n3)cc2)c1	none
COc1ccccc1CNC(=O)CN1C(=O)NC2(CCC(C)CC2)C1=O (stereo not given)	none (no result: RORg inh, NPSR antagonist, Gal4-VP16 FLuc)
O=C(N/N=C/c1cccnc1)c1cc(-c2ccccc2)nc2ccccc12	none (no result: NPSR antagonist)
CN1CCN(NC(=S)NC(C)(C)CC(C)(C)C)CC1	RORg inh 6.3µM, Gal4-VP16 FLuc 18µM
CCOC(=O)N/N=C/c1cn(CCCOc2ccccc2)c2ccccc12	none
CCCCn1nc(C(=O)NC2=NCCS2)c2ccccc2c1=O	Gal4-VP16 FLuc inconclusive
O=C(CCCOc1ccccc1)NCCc1nc2ccccc2[nH]1	none
Cc1ccc(S(=O)(=O)CCC(=O)Nc2nnc(-c3ccc(F)cc3)o2)cc1	none (no result: RORg inh, NPSR antagonist, Gal4-VP16 FLuc)
O=C(c1ccccc1)c1nc[nH]c1C(=O)Nc1ccccc1	RORg inh 0.71µM, Gal4-VP16 FLuc 1.6µM
O=C(NC(=S)Nc1ccc(Br)cn1)c1cncc(Br)c1	RORg inh 0.5µM
c1ccc2c(c1)CCC[C@@H]2C1=NCCN1	none (no result: B2AR arrestin, NPSR antagonist)
CCCn1nc(C(=O)Nc2nnc(CC)s2)c2ccccc2c1=O	none
CCOC(=O)c1sc(NC(=O)c2ccc(S(=O)(=O)N(C)C)cc2)nc1C	RORg inh 0.251µM, NPSR antagonist inconclusive
CC(=O)c1c(C)[nH]c(C(=O)N(C)C(c2ccccc2)c2ccccc2)c1C	none
S=C(NNc1nc(Nc2ccccc2)nc(N2CCCCC2)n1)NC1CCCCC1	RORg inh 4.5µM, Gal4-VP16 FLuc 13µM
CCn1cc(C(=O)O)c(=O)c2cc(F)c(N3CCN(S(=O)(=O)c4ccc(NC(=O)OC)cc4)CC3)cc21	RORg inh inconclusive
Cc1[nH]n(-c2ccccc2)c(=O)c1Sc1ccc(Cl)cc1	none
CC(C)NC(=O)CC(c1ccccc1)c1cc(Br)ccc1O (stereo not given)	none
CCC1Sc2ccc(S(=O)(=O)Nc3ccc(OC)c(OC)c3)cc2NC1=O (stereo not given)	RORg inh inconclusive, Gal4-VP16 FLuc 8.91µM (no result: NPSR antagonist)
CN(Cc1ccccc1)C(=O)COC(=O)C1CCN(S(=O)(=O)c2cccs2)CC1	none
O=C(NC(=S)Nc1ccccc1C(=O)O)c1cncc(Br)c1	none (no result: NPSR antagonist)
Cc1ccc(OCC(=O)N2N=C(c3ccncc3)CC2(O)C(F)(F)F)cc1C (stereo not given)	RORg inh 3.98µM
CS(=O)(=O)Nc1cccc2cccnc12	RORg inh 6.3µM, Gal4-VP16 FLuc 7.9µM
CCCC(=O)NC(=S)Nc1ccc(N2CCOCC2)c(Cl)c1	RORg inh 13µM, Gal4-VP16 FLuc inconclusive
CCN(C(=S)NC(=O)C1CCCC1)C1CCCCC1	RORg inh 4.5µM, Gal4-VP16 FLuc inconclusive
CC(=O)NS(=O)(=O)c1ccc(NC(=O)c2cc(-c3ccc(C)cc3)nc3ccccc23)cc1	RORg inh inconclusive
CC(C)=C1C2CCC1C1C(=O)N(c3nc(-c4ccc(F)cc4)c(C)s3)C(=O)C21 (stereo not given)	NPSR antagonist inconclusive, Gal4-VP16 FLuc 20µM
CC1(C)OC(C(O)(c2cccc3c2oc2ccccc23)c2cccc3c2oc2ccccc23)C(C(O)(c2cccc3c2oc2ccccc23)c2cccc3c2oc2ccccc23)O1 (stereo not given)	none (no result: B2AR arrestin, NPSR antagonist)
Oc1ccccc1/C=N/Nc1nccnc1Cl	RORg inh 13µM, Gal4-VP16 FLuc inconclusive
COc1ccccc1NC(=O)CNc1ccc(F)c(Cl)c1	none
OCCCNc1nc(-c2ccccc2)c2cc(Br)ccc2n1	none (no result: NPSR antagonist)
O=C(N/N=C/c1ccccn1)c1cc([N+](=O)[O-])cc([N+](=O)[O-])c1	RORg inh 3.55µM, Gal4-VP16 FLuc 4.47µM
COC(=O)c1c(NC(=S)Nc2ccccc2Cl)sc(C)c1C	RORg inh 2.82µM, Gal4-VP16 FLuc 6.31µM
CC1=Nc2cccc3cccc(c23)N1	RORg inh 13µM
Cc1nn(C)cc1/C=N/NC(=S)Nc1ccc(Cl)cc1Cl	RORg inh 0.56µM, Gal4-VP16 FLuc 2.8µM
Cc1ccc(OCc2nnc(SCC(=O)c3ccccc3)n2-c2ccccc2)cc1	RORg inh inconclusive, NPSR antagonist inconclusive, Gal4-VP16 FLuc inconclusive
Cc1ccc(/C=C/C(=O)NC2CCCCCCC2)o1	Gal4-VP16 FLuc 13µM
Cc1cc(C)c(OCC(=O)N2CC=C(c3ccccc3)CC2)c(C)c1	none (no result: NPSR antagonist)
O=C(N/N=C/c1ccccn1)c1cccc([N+](=O)[O-])c1	RORg inh 4.47µM, Gal4-VP16 FLuc 12.6µM
CCc1nnc(NC(=O)C2c3ccccc3Oc3ccccc32)s1	RORg inh 11.2µM, Gal4-VP16 FLuc inconclusive
CCc1ccc(NC(=S)NC2CCN(Cc3ccccc3)CC2)cc1	RORg inh 10µM, Gal4-VP16 FLuc inconclusive
c1ccc(Nc2ncnc3ccc(-c4ccc5c(c4)OCO5)cc23)cc1	RORg inh inconclusive (no result: B2AR arrestin, NPSR antagonist)
NNC(=O)c1cccc(COc2ccc3c(c2)CCC3)c1	RORg inh 3.16µM, Gal4-VP16 FLuc 5.01µM
